In the library only some 4% were active in any assay of this set; here they are far more common.
esBAF inh: Bmi1 luciferase reporter increase in mESCs, primary screen, esBAF inhibitor project, mouse ES cells, Bmi1 luciferase knock-in, single point; 24 h; 100% = twice the neutral-well signal; 2% of 350,000 active; reporter increase, % at 12.5 µM; in the data active means activation above about 40%; inconclusive means no clear call, values can overlap the other calls;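 further: a rise in the Bmi1 reporter signal indicates esBAF inhibition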
C2C12 statin: suppressors of statin myotoxicity in C2C12 myotubes, primary screen, cell-based, single point, plate reader. rescue of ATP level, % at 7.49 µM. 0.78% of 330,000 active. C2C12 myotubes + simvastatin, ATP luminescence, 48 h; scaled: DMSO 0, geranylgeraniol control 100;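 active means mean ATP rescue above about 67%, or every replicate alone reaching that limit, limit read from the data, passing the limit was not always enough; inconclusive means no clear call, values can overlap the other calls; inactive means mean under the limit and some replicate under it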;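 further: myotubes were challenged with 10 µM simvastatin during compound exposure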
LMP1 NFkB inh: EBV LMP1-driven NF-kappaB luciferase reporter inhibitors, primary screen, cell-based, luminescence, single point | 0.69% of 350,000 active | LMP1-induced NF-kappaB luciferase reporter cells | inhibition, % at 12.5 µM; in the data active means inhibition above about 41%; inconclusive means no clear call, values can overlap the other calls
MITF TRPM1 HTS: activators of MITF-driven TRPM1 promoter reporter, primary screen, cell-based, SK-MEL-5, luciferase, single point; SK-MEL-5 TRPM1-promoter luciferase, 24 h; % of positive control, neutral wells = 0; activation, % at 12.5 µM; 0.75% of 300,000 active; AID 588334, 2011;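 active means mean activation of at least 80% with every replicate also reaching 80%; inconclusive means mean reaches 80% but some replicate falls short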
Wnt act: Wnt/beta-catenin pathway activators, primary screen, cell-based, plate reader, single point. Wnt/beta-catenin reporter cell assay, activator. activation, % at 9.35 µM. 1.2% of 300,000 active. AID 743398, 2014; in the data active means activation above about 30%, passing the limit was not always enough; inconclusive means no clear call, values can overlap the other calls
MITF TRPM1 inh: inhibitors of MITF-dependent TRPM1 promoter reporter, primary screen, cell-based, SK-MEL-5, single point, luciferase; SK-MEL-5 TRPM1 promoter luciferase, 24 h; inhibition, % at 12.5 µM; 0.83% of 330,000 active;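 active means mean inhibition across replicates of 60% or more, whatever share of single replicates reaches that level; inconclusive means some that reach 60%, reason not given; inactive means mean inhibition across replicates below 60%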
Hits are given with their value; – = inactive; ? = inconclusive; · = no result shown.

SMILES	esBAF inh	C2C12 statin	LMP1 NFkB inh	MITF TRPM1 HTS	Wnt act	MITF TRPM1 inh
CCCC(=O)Nc1ccc2c(c1)C(=O)N(C)[C@H]1CC[C@@H](CC(=O)NCCc3ccncc3)O[C@@H]1CO2	–	–	·	·	·	·
COc1ccc(-c2n(Cc3ccccc3)c3ccccc3[n+]2Cc2ccccc2)cc1	·	·	–	–	–	80
CC(C)(C)C(=O)OCc1nc(-c2ccc(Cl)cc2)cs1	65	–	–	–	–	–
Cc1cc(C)n2nc(SC(C)C(=O)N3CC(C)OC(C)C3)nc2n1 (stereo not given)	–	–	–	–	–	–
O=C(CSc1nnc(NC(=O)C2CCC2)s1)Nc1ccccc1F	–	–	–	–	–	–
O=S(=O)(N[C@@H]1CC[C@H](CCn2cc(-c3cccnc3)nn2)O[C@H]1CO)c1ccc(Cl)cc1	–	–	·	·	·	·
CC1CCCCN1C(=O)c1cc2c(=O)n3ccccc3nc2s1 (stereo not given)	–	–	–	–	–	–
O=C(Nc1ccc(Cl)cc1)NC1CCCCC1	·	·	–	?	66.1	–
N=c1n(Cc2ccccc2)c2ccccc2n1Cc1ccccc1	·	·	–	–	–	–
Cc1ccc(NC(=O)COC(=O)COc2ccc3ccc(=O)oc3c2)cc1[N+](=O)[O-]	–	–	–	–	–	–
COc1ccccc1C(=O)NCCC(=O)NNC(=O)Cn1ccc(C(F)(F)F)n1	–	–	–	–	–	–
O=C(c1ccc([N+](=O)[O-])s1)N1CCCc2ccccc21	–	–	–	–	–	70.5
Cc1ccc(S(=O)(=O)Nc2ccc3c(c2)CC(=O)N([C@H](C)CO)C[C@@H](C)[C@@H](CN(C)Cc2ccc(Cl)c(Cl)c2)O3)cc1	–	116	·	·	·	·
CCOC(=O)c1cc2c(=Cc3ccc(N(C)C)cc3)c3ccccc3n2[n+]1C	·	·	–	–	–	86
CCOC(=O)C(=O)Nc1sc(C(=O)N(CC)CC)c(C)c1C#N	·	·	–	–	–	–
COc1ccc(C(CNC(=O)c2ccc(OC)c(S(=O)(=O)N3CCCC3)c2)N2CCCC2)cc1 (stereo not given)	–	–	–	–	–	–
CCN(CC)C(=O)c1sc(N)c(C#N)c1C	–	127.9	–	–	·	–
CCn1cc(C2=NOC(C(=O)Nc3cc(OC)c(Cl)cc3OC)C2)c(C)n1 (stereo not given)	–	–	–	–	–	–
CCN(CC(=O)NCc1cccs1)S(=O)(=O)c1c(F)cccc1F	–	–	–	–	–	–
COc1cc2sc3ccc(-c4ccc5[nH]ccc5c4)cc3c(=O)c2cc1OC	51	–	–	130	–	–
C[C@H](CO)N1C[C@H](C)[C@H](CN(C)S(=O)(=O)c2cn(C)cn2)Oc2ccc(NC(=O)Nc3ccc(F)cc3)cc2C1=O	–	–	·	·	·	·
NNC(=O)C(Cc1ccc(O)cc1)N1Cc2ccccc2C1=O (stereo not given)	–	–	–	–	–	–
c1ccc2nc(-c3ccc(-n4ccnc4)cc3)ccc2c1	–	–	–	–	49	–
Cc1ccc(NC(=O)C(=O)c2ccc(C)cc2)cc1	76	–	–	–	?	–
O=C(Nc1cc2c(cc1C(=O)O)OCCCO2)c1ccc(C(F)(F)F)cc1	55	–	–	–	–	–
SMILES	esBAF inh	C2C12 statin	LMP1 NFkB inh	MITF TRPM1 HTS	Wnt act	MITF TRPM1 inh
CCn1c(O)c(C#N)c(C)cc1=O	·	·	–	·	48	–
O=[N+]([O-])c1ccccc1-c1nc(-c2ccc(Br)o2)no1	·	·	–	–	47	–
COc1ccc(Oc2coc3c(CN(C)C)c(O)ccc3c2=O)cc1	–	118	–	–	–	–
CN1c2ccc(-c3cccc(F)c3)cc2[C@H]2[C@H](CCN2C(=O)Nc2ccccc2F)[C@H]1CO	–	–	·	·	·	·
Cc1ccc(/C=N/Nc2cccc(C(=O)O)c2)s1	·	·	–	–	·	–
COCCCNCC1C(Oc2ccc(Cl)cc2)C(=O)N1c1ccccc1C (stereo not given)	·	·	75.8	–	·	–
CCCCN1C(=O)/C(=C/C=C2/CC(C)(C)CN2C)SC1=S	93	–	–	–	–	–
O=C(Cn1cnc2ccccc21)N/N=C/C(Br)=C/c1ccccc1	·	·	–	–	37	–
CC1=NN(c2ccccc2)C(=O)C1N=Nc1cccc(O)c1 (stereo not given)	52	–	–	·	–	–
O=c1c(-c2ccc(Br)cc2)coc2c(CN3CCOCC3)c(O)ccc12	–	·	–	–	–	–
COc1ccc(C2CC(c3c(O)cc(C)oc3=O)=NCCS2)c(OC)c1 (stereo not given)	–	117	–	–	–	–
CCOC(=O)c1cc(C(=O)Nc2ccc(C)c(F)c2)nn1C	42	–	–	?	·	–
Cc1cc(Br)ccc1OCC(=O)N1CCCCCC1	–	–	–	–	·	–
CN(c1ccccc1)S(=O)(=O)c1cccc(C(=O)NNC(=O)c2ccccc2)c1	–	–	–	–	–	–
Cc1ccc(OC(=O)c2ccncc2)c(C)c1	–	–	–	·	–	–
O=C(N/N=C/c1ccc(F)cc1)c1c(O)c2ccccc2[nH]c1=O	·	·	–	–	–	62.6
OC1CCCN(c2c3c(nc4cc(-c5cccc(F)c5)nn24)CCCC3)C1 (stereo not given)	·	·	–	87	–	–
COc1ccc(/C=C/C(=O)NC(C)(C)C)cc1S(=O)(=O)N1CCOCC1	·	·	–	–	–	–
CCCNC(=O)C[C@H]1CC[C@H]2[C@H](COc3ccc(NC(=O)COC)cc3C(=O)N2C)O1	–	–	·	·	·	·
C[C@H]1CN([C@@H](C)CO)C(=O)Cc2cc(NS(=O)(=O)c3ccc(F)cc3)ccc2O[C@H]1CN(C)Cc1ccc(Cl)c(Cl)c1	–	–	·	·	·	·
O=C(c1cnccn1)N(Cc1ccco1)C1(C(=O)NC2CCCCC2)CCCCC1	–	–	–	·	–	–
C/C(=N\N=c1/sc2ccccc2n1C)c1ccc(N2CCOCC2)cc1	–	–	–	–	·	–
CC1CCC(C(C)C)C(OC(=O)C[n+]2cc(-c3ccc(Cl)cc3)n3c2CCC3)C1 (stereo not given)	·	·	–	–	–	–
CCCNC(=O)N[C@H]1C=C[C@@H](CC(=O)NC2CCC2)O[C@H]1CO	–	–	·	·	·	·
Cc1ccc(C2CC2c2n[nH]c(=S)n2-c2ccc(C)cc2)cc1 (stereo not given)	–	118.0	–	–	–	–
SMILES	esBAF inh	C2C12 statin	LMP1 NFkB inh	MITF TRPM1 HTS	Wnt act	MITF TRPM1 inh
CCN(CC)c1ccc(N2C(=O)c3ccccc3C2=O)cc1	–	–	–	–	–	–
COc1cc2sc3cc(NCC[C@@H]4CCCN4C)ccc3c(=O)c2cc1OC	53.0	–	–	96.7	–	–
Cc1c(C(=O)Nc2cccc(F)c2)cnn1-c1ccccc1	–	–	–	109	–	–
CCN1CCN(Cc2c(O)ccc3c2O/C(=C\C=C\c2ccccc2)C3=O)CC1	–	–	–	–	–	–
COc1ccc(S(=O)(=O)Nc2ccc3c(c2)CC(=O)N([C@H](C)CO)C[C@H](C)[C@@H](CN(C)Cc2ccc(Cl)c(Cl)c2)O3)cc1	–	201	·	·	·	·
Cc1cc(=O)n(Nc2ccccc2)c(O)c1C#N	–	–	–	·	–	·
O=C(Cn1c(=O)c2cccn2c2ccccc21)NCc1cccc(F)c1	–	–	–	–	–	–
